Screening results: PubChem, National Center for Advancing Translational Sciences (NCATS)
Pf growth 96h – P. falciparum growth inhibition at 96 hours; P. falciparum luciferase reporter growth, 96 h; Potency, µM (highest dose often 28.7 µM), for the others: at the top dose activity change, negative = inhibition, usual class: inhibitors; actives 6.9% (n = 320,000); also: potency is read from the fitted curve at half-maximal effect
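Readout is luminescence from an integrated firefly luciferase in P. falciparum. Red cells, 2% hematocrit and 0.05% parasitemia final, were cultured with compound through two parasite generations (96 hours) at 37 C, 5% CO2.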
HCMV inh – blocks human cytomegalovirus replication | HFF cells, HCMV-luciferase reporter, 72 h; active compounds read low | activity change, negative = inhibition, % at 57.5 µM | actives 4.5% (n = 410,000) | AID 1259415; in the data active = activity change below about -60%; inconclusive = no clear call, values can overlap the other calls; inactive = above about -39%
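Steps: HFFs plated, 16 h 37C; compounds added; HCMV-luciferase added to MOI 1 PFU/cell; 72 h 37C; OneGlo reagent, 5 min room temperature; luminescence read, normalized to controls.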
Pf growth 48h – inhibits P. falciparum growth in the first generation, 48 h. Potency, µM (doses to about 28.7 µM), for inactives: at the top dose activity change, negative = inhibition, hits mostly inhibitors. P. falciparum luciferase growth in erythrocytes, 48 h. actives 5.9% (n = 310,000); also: potency is read from the fitted curve at half-maximal effect
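Luminescence readout; reporter = integrated firefly luciferase in P. falciparum. RBC culture at 2% hematocrit, 0.1% parasitemia final, 37 C/5% CO2; decreased signal taken as growth inhibition.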
HCV inh – HCV inhibition | Huh7.5.1 HCVcc-Cre infection, luciferase reporter, 44 h | Potency, µM (titrated, usually from 41.8 µM), without a hit: top-dose activity change, negative = inhibition, hits mostly inhibitors | actives 3.4% (n = 340,000) | AID 651820; also: potency is read from the fitted curve at half-maximal effect
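Luciferase read-out (15 sec integration) after a 15 min room-temperature substrate step quantifies HCVcc-Cre infection. Cells, 1,000 per well, had compound added 4 h post-plating, then virus at ~0.5 moi, and were cultured 44 h.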
Active calls of the source: *; ? = inconclusive; . = no result shown; + = active, no number. An excerpt weighted towards active compounds, which were near 13% of everything screened. Unless noted, calls follow the shape of the dose curve; as a rule, active = well fitted inhibition curve with a large enough effect; inconclusive = small, poorly fitted or top-dose-only effect, or another doubt; inactive = no such curve, though single readings can be large or run the other way. % is scaled to controls: 0 for no effect and ±100 for the full control effect.

SMILES	Pf growth 96h	HCMV inh	Pf growth 48h	HCV inh
NC(=S)N/N=C/c1ccc(-n2nncc2-c2ccc(Cl)cc2)cc1	?	.	0%	13µM*
O=C(/C=C/c1ccccc1)N1CCN(S(=O)(=O)c2ccc(F)cc2)CC1	15%	-12	?	12%
O=C(NCCNc1ccnc2cc(Cl)ccc12)c1ccccc1F	5%	-62*	0.47µM*	13µM*
Cc1ccccc1C(=O)Nc1ccccc1OCc1cc(=O)n2ccccc2n1	.	-11	.	.
CCC(C(=O)Oc1c(C(C)C)cccc1C(C)C)c1ccccc1 (stereo not drawn)	?	-19	-14%	21%
CC1=CC(C)(C)Nc2ccc(OC(=O)c3ccco3)cc21	9.3µM*	-82*	12µM*	?
CCSc1nnc(-c2ccncc2)o1	75%	-1	11%	23%
COc1cc(C2Nc3ccc4ncccc4c3C3=C2C(=O)CC(C)(C)C3)cc(OC)c1O (stereo not drawn)	.	-83*	?	-1%
CC(C)C(=O)Nc1sc2c(c1C#N)CCCCC2	21%	44	25%	?
CC(C)(C)OC(=O)NCCCC[C@H](NC(=O)c1nc[nH]c1C(=O)NCC(=O)OCc1ccccc1)C(=O)OC(C)(C)C	0%	-89*	?	2%
CCOCCc1nn2c(=O)cc(COC(=O)C(CC)c3ccccc3)nc2s1 (stereo not drawn)	.	-13	.	.
CCOc1ccccc1N1C(=O)CC(Sc2n[nH]c(-c3ccccc3)n2)C1=O (stereo not drawn)	-15%	-29	-20%	16%
COc1ccc(-c2nc(-n3c(C)c(C(C)=O)c(C(C)=O)c3C)sc2C)cc1	-1%	?	?	?
CCOc1ccc(NC(=O)CN2CCN(c3ccc(Cl)cc3)CC2)cc1	.	-2	.	.
Cn1nc(-c2ccccc2F)c2cc(C(=O)NCc3ccc(Cl)cc3)sc21	.	-71*	.	.
Cc1cc(N2CCN(S(=O)(=O)c3ccc(Br)cc3)CC2)n2ncnc2n1	33%	-6	?	?
COc1ccc(NC(=O)CCc2nnc3ccc(N4CCN(c5cccc(OC)c5)CC4)nn23)cc1	0.33µM*	?	12µM*	3%
CCOc1ccc(NC(=O)CSc2ncc3c(n2)-c2ccccc2N(C)S3(=O)=O)cc1	.	1	.	.
Cc1ccc(CCNC(=O)C23CN(Cc4ccccc4)CC2C(c2cccc([N+](=O)[O-])c2)=NO3)cc1 (stereo not drawn)	?	-3	2.9µM*	?
O=C1c2ccccc2C2=Nc3ccccc3SC(c3ccc(Cl)cc3)C12 (stereo not drawn)	-25%	?	0.52µM*	?
O=S(=O)(c1ccccc1)c1cnn(-c2ccccc2)c1-c1ccc(F)cc1	5.9µM*	-61*	?	?
Cc1cccc(C)c1NC(=O)Cn1c(=O)n(Cc2ccc3c(c2)OCO3)c(=O)c2oc3ccccc3c21	.	13	.	.
Cc1nn(C(=O)c2ccccc2)c(C)c1S(=O)(=O)N1CCCCCC1	.	12	.	.
COC(=O)c1cc2c(C)c(C)c3ccccn3c-2c1C(=O)OC	13µM*	-36	.	?
COc1ccc(-c2sc3ccccc3c2C#CCCO)cc1	?	93	-14%	?
SMILES	Pf growth 96h	HCMV inh	Pf growth 48h	HCV inh
COc1cc(OC)c(OC)cc1CN1CCc2nc(N3CCN(c4ncccn4)CC3)ncc2C1	.	-71*	.	.
CCOCCCNC(=O)c1ccc2c(c1)ncn2-c1ccc(CC)cc1	17%	-64*	?	-11%
COc1ccc(NC(=O)C(NS(=O)(=O)c2ccc3c(c2)CCCC(=O)N3)C(C)C)c(OC)c1 (stereo not drawn)	.	5	.	.
CCCCN(C)C(=O)CSc1nc(NCc2ccc(OC)cc2)c2ccccc2n1	2.3µM*	?	10µM*	?
Cc1cccc(OCC(=O)Nc2ccc(C(=O)OCc3cc(=O)n4nc(C5CC5)sc4n3)cc2)c1	.	5	.	.
O=C(c1ccccc1Cl)N1CCC(c2nc3ccccc3s2)CC1	.	-5	.	.
COC(=O)c1ccc(Nc2nnc(-c3ccc(C)c(S(=O)(=O)NCC4CCCO4)c3)c3ccccc23)cc1 (stereo not drawn)	?	-29	7.4µM*	?
O=C(CSc1nccn1Cc1ccco1)Nc1cc(C(F)(F)F)ccc1Cl	.	-23	.	.
COc1ccc(/C=C/c2c(-c3ccc(OC)cc3)oc3ccc(-c4ccc(OC)cc4)cc23)cc1	?	?	8%	-7%
CCOCN(C(=O)Cn1c(C)nc2ccccc21)c1c(C)cccc1CC	.	9	.	.
COc1cccc(NC(=O)N(C)C[C@H]2OCc3cn(nn3)CCCC(=O)N([C@H](C)CO)C[C@@H]2C)c1	.	-5	.	.
CCN(CC)S(=O)(=O)c1ccc(N2CCOCC2)c(NS(=O)(=O)c2cc(C(C)(C)C)ccc2C)c1	?	-69*	0.083µM*	?
Cc1ccc(-n2c(SCC(=O)OC(C)C)nnc2-c2ccncc2)cc1	20%	5	?	1%
COc1cccc(OCCCn2ccnc2)c1	10%	24	43%	?
Cc1cc(C(=O)CN2C(=O)NC3(CCCCC3)C2=O)c(C)n1-c1ccc2c(c1)OCO2	13µM*	18	?	6%
CCOc1ccc(CCNC(=O)COC(=O)c2cc(S(=O)(=O)N3CCOCC3)ccc2F)cc1OCC	13µM*	-19	?	-12%
COc1ccc(-c2nc(S(=O)(=O)c3ccccc3)c(N3CCCC3)o2)cc1	.	0	.	.
CCN1CCC(N(Cc2ccc(F)cc2)C(=O)Nc2cccc(C(F)(F)F)c2)CC1	.	-33	.	.
COC(=O)C1=C(c2ccccc2OCc2ccccc2)C[C@@H]2CC[C@H]1N2C	.	-20	.	.
O=C(NC12CC3CC(CC(C3)C1)C2)c1ccc(COc2ccc(Cl)cc2[N+](=O)[O-])o1	?	.	?	8.9µM*
Cc1cc(C)n2nc(CNC(=O)c3cccc(Cl)c3)nc2n1	.	3	.	.
Cc1cc(Br)c(S(=O)(=O)NCc2cccnc2)cc1C	0%	2	-8%	17%
CCOc1ccc(NS(=O)(=O)c2ccc3[nH]cc(C(=O)N4CCCCCC4)c(=O)c3c2)cc1	.	25	.	.
CCOC(=O)c1c(CN2CCCCC2)n(C)c2cc(Br)c(OC)cc12	3.3µM*	-32	?	?
COCC(=O)NC1CC2CCC(C1)N2C(=S)Nc1ccccc1C(=O)OC (stereo not drawn)	36%	-83*	49%	3%
SMILES	Pf growth 96h	HCMV inh	Pf growth 48h	HCV inh
Cc1onc(-c2ccccc2Cl)c1C(=O)Nc1ccc(N2CCOCC2)cc1	?	-13	?	-9%
CCOc1ccc(C(=O)NCCc2csc(-c3ccc(C(F)(F)F)cc3)n2)cc1OCC	.	39	.	.
CN(Cc1ccccc1)C(=O)COC(=O)Cn1cnc2ccccc21	224%	31	13%	17%
CCOc1ccc(C(=O)Nc2cccc([N+](=O)[O-])c2)cc1Br	?	-24	?	7.1µM*
CN1CCN(CCCNC(=O)c2ccc3c(c2)N(Cc2ccc(F)cc2)CCS3)CC1	10µM*	-37	?	?
O=Cc1cc2ccccc2nc1SCc1ccc(Cl)c(Cl)c1	-1%	-92*	-5%	7%
O=C(CN1CCC(NC(=O)Cc2ccccc2)CC1)Nc1cccc2ccccc12	8.3µM*	13	?	-12%
COc1ccc(C2=NCC(C)n3c2c2ccc(OC)cc2[n+]3[O-])cc1 (stereo not drawn)	.	33	.	.
O=C(/C=C/c1cccs1)c1ccc(NC(=O)c2cccc(Br)c2)cc1	180%	39	?	6.3µM*
